Screening data (PubChem)
Pf growth 96h: inhibits malaria parasite growth, 96 h; 320,000 tested, 6.9% active; P. falciparum luciferase reporter growth, 96 h; Potency, µM (series often up to 28.7 µM), for inactives: at the highest dose activity change, negative = inhibition, most hits filed as inhibitors; note: potency is the fitted concentration of half-maximal effect; % is set by controls: 0 for no effect and ±100 for the full control effect
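Readout is luminescence from an integrated firefly luciferase in P. falciparum. Red cells, 2% hematocrit and 0.05% parasitemia final, were cultured with compound through two parasite generations (96 hours) at 37 C, 5% CO2.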
NS1 function inh: inhibitors of influenza NS1 protein function; Potency, µM (titrated, usually from 46.1 µM), inactives show at the highest dose activity, positive = more growth; 270,000 tested, 0.4% active; calls by dose curve; note: potency is the fitted concentration of half-maximal effect; actives are rising curves; nearly all actives have a fitted effect of over 50% in size
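S. cerevisiae expressing influenza A NS1, grown in glucose, washed, then diluted 1:100 into pH 6.0 -URA galactose medium with 23 nl compound. Growth recovery read as OD600; NS1-free strain serves as control.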
Shiga toxin inh: blocks Shiga toxin action in Vero cells. Vero cells, Shiga toxin protein synthesis inhibition reporter. inhibition, % at 38.7 µM. 290,000 tested, 9.2% active; in the data active = inhibition mostly above about 28%, no sharp cut-off; inactive = mostly below about 43%; note: 0% is about no effect
Sm TGR inh: inhibitors of Schistosoma mansoni thioredoxin glutathione reductase; purified TGR, DTNB reduction, TNB absorbance 405 nm; Q962Y6; Potency, µM (doses to about 114 µM), inactives show at the top dose activity change, negative = inhibition, usual class: inhibitors; 360,000 tested, 3% active; note: potency is the fitted concentration of half-maximal effect; % is set by controls: 0 for no effect and ±100 for the full control effect; nearly all actives have a fitted effect of over 60% in size
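TGR 20 nM + NADPH 100 uM (dispensed conc.), cpd preinc 15 min RT; start with NADPH (500 uM addition) then DTNB (15 mM addition). Kinetic TNB absorbance, 405 nm filter. Four-parameter Hill fit across titration.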
Pf growth 48h: inhibits P. falciparum growth in the first generation, 48 h; P. falciparum luciferase growth in erythrocytes, 48 h; 310,000 tested, 5.9% active; Potency, µM (doses to about 28.7 µM), without a hit: at the top dose activity change, negative = inhibition, hits mostly inhibitors; AID 504832; note: potency is the fitted concentration of half-maximal effect; % is set by controls: 0 for no effect and ±100 for the full control effect
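Growth was read as firefly luciferase luminescence after a 48 h, 37 C, 5% CO2 exposure of compounds to reporter-bearing P. falciparum cultures (0.1% parasitemia, 2% hematocrit final) in Albumax-supplemented RPMI 1640.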
CHX counter: counter-screen hit for Shiga toxin inhibitors, cycloheximide. cell reporter, cycloheximide protein synthesis inhibition counterscreen. max response, %. 300,000 tested, 12% active; in the data active = max response mostly above about 13%, no sharp cut-off; inactive = mostly below about 14%; note: read at 38.3 µM for the half of the compounds with a filed dose; 0% is about no effect
The depositor's hits bear a star; i = inactive; ? = inconclusive; / = not tested or not shown; + = active, no number; ! = not active in a repeat; [ ] = another dose, or the depositor's remark. Only some compounds are listed: those with a hit (about 21% of all), similar ones and a draw of the others. Unless noted, calls come from the whole dose curve; as a rule, active = well fitted curve in the direction sought with a large enough effect; inconclusive = small, poorly fitted or top-dose-only effect, or another doubt; inactive = no such curve, though single readings can be large; an effect the other way counts as inactive or inconclusive.

SMILES	Pf growth 96h	NS1 function inh	Shiga toxin inh	Sm TGR inh	Pf growth 48h	CHX counter
CC(=O)Nc1cccc(O)c1	31.6%	/	/	3.4%	53.7%	/
COc1ccc(CC(=O)Nc2nnc(C(C)C)s2)cc1OC	29.2%	0.8%	-30.1	-2.6%	?	-10.3
O=C(Oc1ccc(C(=S)N2CCCCC2)cc1)c1ccccc1	?	-3.1%	15.0	7.8%	6.7%	-1.9
O=C(Nc1ccc2c(c1)OCCO2)Nc1ccc2c(c1)OCO2	133.8%	/	62.0*	-1.6%	278.5%	33.4*
CN1/C(=C/C(=O)c2ccc(Cl)cc2)Sc2cc3c(cc21)OCO3	9.4%	16.9%	67.6*	8.6%	121.3%	40.5*
COc1ccccc1NS(=O)(=O)c1cccc(C(=O)N2CC(C)OC(C)C2)c1 (stereo not given)	?	/	/	4.3%	?	/
CNC(=S)N=Nc1c(O)[nH]c2ccc(C(C)C)cc12	6.57µM*	6.6%	-2.8	-6.3%	?	-2.9
Cn1cnc2cc(NC(=O)c3cccs3)ccc21	33.6%	-3.1%	69.3*	19.4%	138.3%	40.9*
O=[N+]([O-])c1ccc(C2CC(c3ccccc3)=Nc3ccccc3S2)cc1 (stereo not given)	2.9%	-52.5%	66.8*	-14.3%	?	56.5*
COCCNc1nc(SCc2ccccc2)nc2sc3c(c12)CCC3	?	18.2%	0.6	-25.9%	?	1.9
CCCCCCc1cc2cc(C(=O)Nc3cccc(OC)c3)c(=O)oc2cc1O	18.3%	15.4%	12.6	-19.9%	?	1.6
Nc1nn(-c2ccccc2)c(N)c1N=Nc1ccccc1F	470.9%	-38.8%	+	-2.7%	320.1%	49.8*
CCN(CC)c1ccc(C2NC(=O)NC(C)=C2C(=O)Nc2ccccc2)cc1 (stereo not given)	2.62µM*	-8.3%	-4.9	-1.2%[11.4 µM]	/	-1.7
O=[N+]([O-])c1ccccc1N/N=C\c1ccccc1F	149.8%	-2.8%	50.9*	-3.6%	434.9%	48.3*
CN1CCN(Cc2ccc(Sc3ccc(Cl)cc3)c([N+](=O)[O-])c2)CC1	0.165µM*	/	-4.1	-4.2%	?	-4.8
COc1ccc(OC)c(-c2csc(NC(=O)c3ccc(OCC4CCCO4)cc3)n2)c1 (stereo not given)	11.7µM*	6.8%	40.4*	-6.6%	?	39.1*
CN=c1nc(-c2ccccc2)n(-c2ccccc2)s1	58.1%	-20.1%	/	1.12µM*	62.2%	/
COc1ccc(-c2ccc(SCC(=O)Nc3nccs3)nn2)cc1OC	16.7%	/	-18.4	-11.0%	-4.4%	10.6
COc1ccc(Nc2ncnc3sccc23)cc1	158.3%	11.5%	72.3*	-16.3%	163.7%	30.5*
O=C(/C=C/Nc1ccccc1F)c1cccs1	?	-19.1%	29.8*	-14.6%	148.3%	44.8*
CCN(CC)S(=O)(=O)c1cc(-c2nnc(-c3ccc(Br)cc3)o2)ccc1Cl	3.29µM*	-9.0%	18.8	-1.2%	-1.6%	-3.3
COc1ccc(NC(=O)c2noc(C(C)C)c2[N+](=O)[O-])cc1	19.1%	/	50.0*	?	?	36.5*
CCNC(=S)N1CCC(C(N)=O)CC1	-16.6%	3.3%	12.1	11.3%	16.8%	-3.2
COCCCN1C2=C(C(=O)CC(C)(C)C2)C(c2ccc(O)c(OC)c2)C2=C1CC(C)(C)CC2=O	-7.8%	16.8%	-5.3	-62.0%	?	8.7
COc1cc2c(cc1OC)-c1cc(Nc3ccc(F)cc3)nc(=O)n1CC2	1.17µM*	2.2%	-3.1	-17.2%	2.08µM*	-1.7
SMILES	Pf growth 96h	NS1 function inh	Shiga toxin inh	Sm TGR inh	Pf growth 48h	CHX counter
CN(C)S(=O)(=O)c1ccc(N2CCCC2)c(C(=O)Nc2nc(-c3ccc(F)cc3)cs2)c1	?	8.3%	-7.9	-15.2%	9.28µM*	-0.6
CCCCNC(=O)c1cc(-c2ccc(OC)cc2)on1	?	-4.8%	193.6*	6.0%	130.2%	52.0*
CC(C)(C)N(C(=O)Cn1nnc(-c2ccc(F)cc2)n1)C(C(=O)NC1CCCC1)c1ccncc1 (stereo not given)	8.28µM*	0.8%	-3.0	-23.8%	?	7.8
Cc1cc(NC(=O)c2cc(-c3cccs3)on2)no1	5.7%	-16.1%	114.2*	2.6%	22.8%	28.5*
O=C(c1ccc(F)cc1)C(Cc1ccccc1)N1CCCCC1 (stereo not given)	38.0%	3.1%	69.2*	2.4%	16.7%	34.6*
CCn1c(SCc2cccc(C)c2)nnc1-c1ccc(C)cc1	?	-109.6%	-8.1	-29.9%	?	-7.8
COC(=O)c1cnn(-c2ccccc2)c1-n1cccc1C=O	-2.8%	/	14.7	0.2%	6.9%	3.4
Cc1ccc2c(c1)c1c(c(=O)n(Cc3ccccc3)c(=O)n1CC(=O)NCc1ccccc1Cl)n2C	/	/	/	6.4%	/	/
Cc1cc2oc(=O)cc(CN3CCCCC3)c2cc1C	3.8%	5.8%	21.5	-9.5%	17.3%	5.7
O=C(N/N=C/c1cc([N+](=O)[O-])ccc1O)c1cccc2cc[nH]c12	3.7µM*	-30.4%	31.0*	12.9%	?	33.1*
COC(=O)c1ccc2[nH]c3c(c2c1)CC(C)CC3 (stereo not given)	?	-4.5%	58.7*	-0.5%	28.9%	35.5*
Cc1ccc(-c2ccc(=O)n(CC(=O)NCc3ccc(F)cc3)n2)cc1	-9.7%	/	19.1	-1.4%	22.3%	-2.4
Nc1nc(=S)c2ncn(C3OC(CO)C(O)C3O)c2[nH]1 (stereo not given)	0.1%	5.9%	9.0	-35.2%	4.0%	-4.0
N#Cc1cnn2c(-c3cccc(C(F)(F)F)c3)ccnc12	-22.5%	-4.4%	-5.4	6.9%	34.7%	-2.0
Cc1ccc(S(=O)(=O)N2CCCC2C(=O)Nc2ccc(Br)cc2)cc1 (stereo not given)	/	/	/	8.6%	/	/
O=C(O)c1ccc(OCc2cn3ccccc3n2)cc1	121.5%	1.5%	25.6*	5.7%	60.1%	29.3*
Cc1ccc(CNc2nc3ccccc3n2C)o1	24.7%	8.1%	51.5*	-11.8%	64.6%	54.3*
O=C(O)c1cc(Oc2ccc([N+](=O)[O-])cc2)cc(Oc2ccc([N+](=O)[O-])cc2)c1	/	/	-7.9	/	/	-7.1
CCOc1cc(OCC)cc(C(=O)O)c1	-18.7%	3.3%	7.5	3.9%	?	-3.4
O=S1(=O)CCN(Cc2ccc(Cl)c(C(F)(F)F)c2)CC1	-5.4%	4.7%	-13.1	/	22.5%	-4.6
O=C(O)C1CC(c2cccc(Br)c2)=NO1 (stereo not given)	/	-1.5%	-4.0	-11.8%	2.9%	-3.8
COc1ccc(-c2[nH]ncc2CN2CCN(Cc3cccs3)CC2)cc1F	?	0.4%	14.3	-6.9%[57.1 µM]	?	1.9
CC(=O)C1=C(O)C(=O)N(c2cc(C(C)(C)C)on2)C1c1ccc(C(C)C)cc1 (stereo not given)	13.1µM*	?	-1.4	14.4%	-16.2%	14.3
CC(C)CC(=O)CC1(O)C(=O)Nc2ccccc21 (stereo not given)	4.9%	0.2%	3.9	35.5%	0.0%	-4.8
